Results on 28 molecules are retold here after PubChem BioAssay (NCATS).

A short description of experiment [1]: Primary qHTS for inhibitors of nuclear receptor binding SET domain protein 2 (NSD2) in an isogenic RCH-ACV NSD2 p.E1099K mutant (9B) (AID 1645876). Note: nearly all actives have a fitted effect of over 70% in size. Note: potency is the fitted concentration of half-maximal effect. A general note: Quantitative high-throughput screening tests each substance at several concentrations.
The nature of experiment [2]: Primary qHTS for inhibitors of nuclear receptor binding SET domain protein 2 (NSD2) in an RCH-ACV wild type WT cells (2C) (AID 1645877). Note: nearly all actives have a fitted effect of over 70% in size. Note: potency is the fitted concentration of half-maximal effect.
Experiment [3] has as its target Rap guanine nucleotide exchange factor 3 (Homo sapiens) (UniProt O95398). In words: Confirmatory qHTS for agonist of cAMP-regulated guanine nucleotide exchange factor 3 (EPAC1) (AID 1645881).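 Note: EPAC1 catalysed release of BODIPY-GDP from Rap1B seen as fluorescence loss; nearly all actives have a fitted effect of over 75% in size.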
Experiment [4] has as its target Rap guanine nucleotide exchange factor 4 (Homo sapiens) (UniProt Q8WZA2). In words: Confirmatory qHTS for agonist of cAMP-regulated guanine nucleotide exchange factor 4 (EPAC2) (AID 1645884).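 Note: nucleotide exchange releases bodipy-GDP from Rap1 and this lowers its fluorescence; nearly all actives have a fitted effect of over 65% in size.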
The target of experiment [5] is Rap guanine nucleotide exchange factor 3 (Homo sapiens) (UniProt O95398). In words: Confirmatory qHTS for antagonist of cAMP-regulated guanine nucleotide exchange factor 3 (EPAC1) (AID 1645880). Note: nearly all actives have a fitted effect of over 55% in size. Note: potency is the fitted concentration of half-maximal effect. Put shortly: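 Nucleotide exchange uses 100 nM EPAC1, 250 nM RAP1B-BODIPY-GDP and 50 uM GDP, with compounds in a concentration-titration series. After 5 min at room temperature, fluorescence (480 nm ex/540 nm em) is read every 5 min for 30 min. Data are normalized to control ATA and DMSO.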
Chain of Rap guanine nucleotide exchange factor 3 (Homo sapiens) (O95398 whole entry, looked up): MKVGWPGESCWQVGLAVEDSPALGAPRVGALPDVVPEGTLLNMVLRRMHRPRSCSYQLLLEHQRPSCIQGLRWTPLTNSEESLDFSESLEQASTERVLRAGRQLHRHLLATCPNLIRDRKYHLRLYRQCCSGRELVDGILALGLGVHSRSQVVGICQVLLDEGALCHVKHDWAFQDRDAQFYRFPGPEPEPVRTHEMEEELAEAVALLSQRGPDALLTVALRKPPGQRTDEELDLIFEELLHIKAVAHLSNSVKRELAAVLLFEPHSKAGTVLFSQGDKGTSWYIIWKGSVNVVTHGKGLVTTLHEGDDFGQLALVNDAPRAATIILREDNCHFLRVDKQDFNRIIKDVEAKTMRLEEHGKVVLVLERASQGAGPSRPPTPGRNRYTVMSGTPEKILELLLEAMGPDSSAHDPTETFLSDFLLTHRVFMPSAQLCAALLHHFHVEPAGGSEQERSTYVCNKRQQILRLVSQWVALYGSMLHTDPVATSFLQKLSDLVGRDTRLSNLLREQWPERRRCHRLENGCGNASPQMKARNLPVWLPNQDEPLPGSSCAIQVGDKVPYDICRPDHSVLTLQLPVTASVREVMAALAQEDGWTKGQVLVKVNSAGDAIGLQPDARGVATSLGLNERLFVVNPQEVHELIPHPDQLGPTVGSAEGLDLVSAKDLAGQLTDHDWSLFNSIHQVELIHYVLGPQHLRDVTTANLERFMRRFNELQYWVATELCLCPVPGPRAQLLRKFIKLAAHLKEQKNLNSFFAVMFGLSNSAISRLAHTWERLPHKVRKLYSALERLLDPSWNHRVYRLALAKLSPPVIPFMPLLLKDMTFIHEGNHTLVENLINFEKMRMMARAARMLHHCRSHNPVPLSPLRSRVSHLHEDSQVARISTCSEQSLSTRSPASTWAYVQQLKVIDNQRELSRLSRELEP

Structures are written as SMILES. Values joined by “and” are separate entries in the source; they are usually repeats but may differ in a detail not shown here. Equal values may be shown once. Inconclusive results are not listed. Active and inactive are the calls of the source. Calls come from the whole dose curve; as a rule, active = well fitted curve in the direction sought with a large enough effect; inconclusive = small, poorly fitted or top-dose-only effect, or another doubt; inactive = no such curve, though single readings can be large; an effect the other way counts as inactive or inconclusive.

Chain of Rap guanine nucleotide exchange factor 4 (Homo sapiens) (Q8WZA2 whole entry, looked up): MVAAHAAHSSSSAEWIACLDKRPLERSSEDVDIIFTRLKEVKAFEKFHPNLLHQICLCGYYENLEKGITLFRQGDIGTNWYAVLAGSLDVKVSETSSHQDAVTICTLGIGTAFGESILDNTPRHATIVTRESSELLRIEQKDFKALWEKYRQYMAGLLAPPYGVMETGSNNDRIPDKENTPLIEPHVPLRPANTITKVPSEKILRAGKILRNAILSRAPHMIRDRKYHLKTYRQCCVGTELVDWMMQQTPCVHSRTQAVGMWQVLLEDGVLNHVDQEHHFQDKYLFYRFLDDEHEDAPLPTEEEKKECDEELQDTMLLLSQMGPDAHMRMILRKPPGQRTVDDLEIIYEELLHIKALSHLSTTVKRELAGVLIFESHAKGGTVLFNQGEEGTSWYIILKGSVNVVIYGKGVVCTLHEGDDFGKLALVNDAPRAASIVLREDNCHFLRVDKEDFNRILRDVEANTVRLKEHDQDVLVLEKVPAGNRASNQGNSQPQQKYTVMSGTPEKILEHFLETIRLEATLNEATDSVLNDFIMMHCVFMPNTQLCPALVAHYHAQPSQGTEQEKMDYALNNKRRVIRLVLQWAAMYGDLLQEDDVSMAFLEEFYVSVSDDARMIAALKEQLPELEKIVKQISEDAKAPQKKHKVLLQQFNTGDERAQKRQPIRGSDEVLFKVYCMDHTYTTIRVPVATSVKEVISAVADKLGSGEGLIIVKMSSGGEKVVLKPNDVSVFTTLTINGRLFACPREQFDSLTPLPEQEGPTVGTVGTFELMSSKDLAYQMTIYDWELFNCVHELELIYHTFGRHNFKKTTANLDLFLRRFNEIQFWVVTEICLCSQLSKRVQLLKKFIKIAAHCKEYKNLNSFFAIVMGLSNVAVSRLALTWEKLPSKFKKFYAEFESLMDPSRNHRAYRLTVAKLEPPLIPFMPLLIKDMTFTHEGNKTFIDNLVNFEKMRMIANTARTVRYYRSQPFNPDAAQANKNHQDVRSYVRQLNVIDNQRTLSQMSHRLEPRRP

Regarding `CCC(C)SSc1ncc[nH]1` (stereo not drawn), the Potency in experiment [1] was 9.34 µM (active); in experiment [2] it was 8.33 µM (active).

As for `Cc1c(C(=O)Nc2ccc(N3C[C@@H](C)O[C@@H](C)C3)nc2)cccc1-c1ccc(OC(F)(F)F)cc1`, the Potency entry in experiment [1] and in experiment [2] was “inactive” in each case.

Regarding `C[C@@H](O[C@H]1OCCN(Cc2n[nH]c(=O)[nH]2)[C@@H]1c1ccc(F)cc1)c1cc(C(F)(F)F)cc(C(F)(F)F)c1`, the Potency result in experiment [3] and in experiment [4] was “inactive” in each case.

Consider `C[C@@H]1C[C@H]2[C@@H]3CCC4=CC(=O)C=C[C@]4(C)[C@@]3(F)[C@@H](O)C[C@]2(C)[C@@]1(O)C(=O)CO`, for which the Potency in experiment [2] was 0.0332 µM (active).

For `Nc1ccn([C@@H]2O[C@H](CO)[C@@H](O)[C@H]2O)c(=O)n1`, the Potency entry in experiment [2] was “inactive”.

Regarding `O=C(Nc1ncc(SCCN2CCCC2)s1)[C@]1(c2ccc(S(=O)(=O)C3CC3)cc2)C[C@@H]1C1CCCCC1`, the Potency is 20.6 µM (active) in experiment [1] and 14.6 µM (active) in experiment [2].

Turning to `Cc1cc2nc3c(=O)[nH]c(=O)nc-3n(CC(O)C(O)C(O)CO)c2cc1C` (stereo not drawn), the Potency result in experiment [1] and in experiment [5] was “inactive” throughout.

In the case of `O=C(NC[C@H](O)CO)c1ccncc1Nc1ccc(I)cc1F`, the Potency in experiment [2] is 16.6 µM (active).

Take `CC1=C[C@@H]2[C@@H]([C@@H](O)C[C@@]3(C)[C@H]2C[C@@H](C)[C@]3(O)C(=O)CO)[C@@]2(C)Cc3cnn(-c4ccccc4)c3C=C12`: the Potency was 3.32 µM (active) in experiment [1] and 0.0026 µM (active) in experiment [2].

As for `CCCCC(F)(F)[C@@]1(O)CC[C@H]2[C@H](CC(=O)[C@@H]2CCCCCCC(=O)O)O1`, in experiment [2], the Potency result was “inactive”.

Regarding `COC(=O)[C@H](c1ccccc1Cl)N1CCc2sccc2C1`, the Potency entry in experiment [1] and in experiment [2] was “inactive” throughout.

Consider `Cc1ccc2c(c1)C(=O)[C@]1(O)CCN(c3ccccc3)C1=N2`, for which the Potency in experiment [2] is 23 µM (active).

On to `O=C(O)CCC=CCC[C@@H]1[C@H](N2CCCCC2)[C@@H](O)C[C@@H]1OCc1ccc(-c2ccccc2)cc1`, for which the Potency result in experiment [1] and in experiment [2] was “inactive” in each case.

For `COc1cc(F)c(C(C)C)cc1-c1ccc(C(F)(F)F)cc1CN1C(=O)O[C@H](c2cc(C(F)(F)F)cc(C(F)(F)F)c2)[C@@H]1C`, the Potency entry in experiment [2] was “inactive”.

For the molecule `CCC[C@H](Nc1nc(-c2ccc(NC(=O)NCC)c(OC)c2)ncc1C)c1cccnc1`, the Potency in experiment [1] was 0.0263 µM (active); in experiment [2] it was 0.0372 µM (active).

As for `CCC(=O)NCC[C@@H]1CCc2ccc3c(c21)CCO3`, the Potency entry in experiment [1] and in experiment [2] was “inactive” throughout.

In the case of `CCCCCCCCCCCCCCCC(=O)O[C@H]1[C@@H](O)[C@@H](O)[C@@H]([C@H](NC(=O)[C@@H]2C[C@@H](CCC)CN2C)[C@H](C)Cl)O[C@@H]1SC`, the Potency entry in experiment [2] is “inactive”.

For the molecule `OC(c1cc(C(F)(F)F)nc2c(C(F)(F)F)cccc12)C1CCCCN1` (stereo not drawn), the Potency in experiment [1] is 11.8 µM (active); in experiment [2] it was 13.2 µM (active).

Turning to `CN1CCN2c3ncccc3Cc3ccccc3C2C1` (stereo not drawn), the Potency result in experiment [1] and in experiment [2] was “inactive” throughout.

Turning to `O=c1cc(-c2ccc(O)c(O)c2)oc2cc(O)cc(O)c12`, the Potency in experiment [1] was 10.5 µM (active); in experiment [2] it was 9.34 µM (active); in experiment [5], 6.27 µM (active) and 5.77 µM (active) and 7.57 µM (active). Further, the Potency entry in experiment [3] and in experiment [4] was “inactive” in each case.

For `CC(=O)NCCC(=O)N[C@@H](CCC(N)=O)C(=O)N[C@@H](CO)C(=O)N[C@@H](CCC(N)=O)C(=O)N[C@@H](CCC(N)=O)C(=O)N[C@H](C(=O)N[C@@H](Cc1ccccc1)C(=O)N[C@]1(C)CCCCCCC=CCCC[C@@](C)(C(=O)N[C@@H](CCC(N)=O)C(=O)N[C@@H](CC(N)=O)C(N)=O)NC(=O)[C@H](CC(C)C)NC(=O)[C@H](CC(C)C)NC(=O)[C@@H](CCCNC(=N)N)NC(=O)[C@H](Cc2c[nH]c3ccccc23)NC(=O)[C@H](CC(C)C)NC(=O)[C@H](CC(N)=O)NC1=O)[C@H](C)O`, the Potency result in experiment [1] and in experiment [2] was “inactive” throughout.

`COc1cc([C@@H]2c3cc4c(cc3[C@@H](O[C@@H]3O[C@@H]5CO[C@@H](C)O[C@@H]5[C@H](O)[C@@H]3O)[C@H]3COC(=O)[C@H]23)OCO4)cc(OC)c1O`: the Potency in experiment [1] is 0.263 µM (active); in experiment [2], 0.235 µM (active).

On to `CCCC1OC2C[C@@H]3[C@H]4CCC5=CC(=O)C=C[C@]5(C)[C@H]4C(O)C[C@]3(C)[C@]2(C(=O)CO)O1` (stereo partly drawn), for which, in experiment [2], the Potency was 0.0053 µM (active).

Consider `COc1cc2nccc(Oc3ccc(NC(=O)Nc4ccc(F)cc4F)c(F)c3)c2cc1OC`, for which, in experiment [2], the Potency is 2.35 µM (active).

Turning to `Cc1ccc2c(=O)c3cccc(CC(=O)O)c3oc2c1C`, the Potency result in experiment [1] and in experiment [2] was “inactive” throughout.

Regarding `CCCCCCCCCCCCCC(=O)N[C@H](CO)[C@H](O)c1ccc([N+](=O)[O-])cc1`, the Potency entry in experiment [2] is “inactive”.

In the case of `COc1nccc(-c2c(-c3ccc(F)cc3)ncn2C2CCNCC2)n1`, in experiment [2], the Potency was 18.6 µM (active).

For `CS(=O)(=O)c1ccc(C2=C(c3ccccc3)C(=O)OC2)cc1`, the Potency result in experiment [1] and in experiment [2] was “inactive” in each case.
